Experimental data taken from PubChem BioAssay (NCATS).
Inconclusive results are not listed. Active and inactive are the calls of the source. Calls follow the shape of the dose curve; as a rule, active = well fitted curve in the direction sought with a large enough effect; inconclusive = small, poorly fitted or top-dose-only effect, or another doubt; inactive = no such curve, though single readings can be large; an effect the other way counts as inactive or inconclusive.

Columns and labels:
[1] = Quantitative High-Throughput drug screen in 47 multiple myeloma cell lines against the NCATS MIPE library collection: FR4_PLB cell viability assay (AID 1918924; also: nearly all actives have a fitted effect of over 35% in size)
Procedure, shortened: (§1)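 Luminescent ATP measurement with CellTiter-Glo gives viability, scaled between DMSO-only wells (100%) and media-only wells (0%). Cells, 500 per well, faced library compounds for 48 hours at 37C.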

[2] = Quantitative High-Throughput drug screen in 47 multiple myeloma cell lines against the NCATS MIPE library collection: Delta47_JCRB cell viability assay (AID 1918925; also: nearly all actives have a fitted effect of over 45% in size)
Procedure, shortened: (§2)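 qHTS of the MIPE 4.0 collection: 500 myeloma cells/well, 48 h drug exposure at 37C in 5% CO2, then CellTiter-Glo for 5 min at room temperature before luminescence reading.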

[3] = Quantitative High-Throughput drug screen in 47 multiple myeloma cell lines against the NCATS MIPE library collection: AMO1_DSMZ cell viability assay (AID 1918927; also: nearly all actives have a fitted effect of over 30% in size)
Procedure, shortened: as §2

[4] = Quantitative High-Throughput drug screen in 47 multiple myeloma cell lines against the NCATS MIPE library collection: ARP1_JJKsccF8 cell viability assay (AID 1918928; also: nearly all actives have a fitted effect of over 40% in size)
Procedure, shortened: (§3)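 Luminescence from CellTiter-Glo, taken after 5 min at room temperature, reports cellular ATP as viability. Cells (500 per well) had been treated 48 h at 37 °C with MIPE 4.0 compounds, scaled between DMSO and medium-only controls.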

[5] = Quantitative High-Throughput drug screen in 47 multiple myeloma cell lines against the NCATS MIPE library collection: ARD_JJKsccE7 cell viability assay (AID 1918929)
Procedure, shortened: as §2

[6] = Quantitative High-Throughput drug screen in 47 multiple myeloma cell lines against the NCATS MIPE library collection: Karpas620_DSMZ cell viability assay (AID 1918959); also: nearly all actives have a fitted effect of over 30% in size
Procedure, shortened: as §1

[7] = Quantitative High-Throughput drug screen in 47 multiple myeloma cell lines against the NCATS MIPE library collection: KMM1_JCRB cell viability assay (AID 1918960); also: nearly all actives have a fitted effect of over 30% in size
Procedure, shortened: as §3

[8] = Quantitative High-Throughput drug screen in 47 multiple myeloma cell lines against the NCATS MIPE library collection: JIM3_ECACC cell viability assay (AID 1918963; also: nearly all actives have a fitted effect of over 35% in size)
Procedure, shortened: as §1

[9] = Quantitative High-Throughput drug screen in 47 multiple myeloma cell lines against the NCATS MIPE library collection: JIM1_ECACC cell viability assay (AID 1918964)
Procedure, shortened: as §2

[10] = Quantitative High-Throughput drug screen in 47 multiple myeloma cell lines against the NCATS MIPE library collection: INA6_PLB cell viability assay (AID 1918965; also: nearly all actives have a fitted effect of over 55% in size)
Procedure, shortened: (§4)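 Steps: seed 500 cells per well; pin-transfer MIPE 4.0 library; incubate 48 h at 37C, 5% CO2, humidified; add CellTiter-Glo, 5 min room temperature; read luminescence.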

[11] = Quantitative High-Throughput drug screen in 47 multiple myeloma cell lines against the NCATS MIPE library collection: H1112_PLB cell viability assay (AID 1918967; also: nearly all actives have a fitted effect of over 30% in size)
Procedure, shortened: as §2

[12] = Quantitative High-Throughput drug screen in 47 multiple myeloma cell lines against the NCATS MIPE library collection: Karpas25_ECACC cell viability assay (AID 1918968; also: nearly all actives have a fitted effect of over 35% in size)
Procedure, shortened: as §2

[13] = Quantitative High-Throughput drug screen in 47 multiple myeloma cell lines against the NCATS MIPE library collection: KMS27_JCRB cell viability assay (AID 1918970); conditions: KMS27 myeloma cells, CellTiter-Glo ATP viability, 48 h; viability (% of DMSO): at 45.8 µM (top of the series); also: nearly all actives have a fitted effect of over 30% in size
Procedure, shortened: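 KMS27_JCRB myeloma cells, 500 per well, exposed 48 h at 37 C, 5% CO2 to MIPE 4.0 compounds. Viability from ATP by CellTiter-Glo luminescence, normalized to DMSO (100%) and medium-only (0%) wells.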

[14] = Quantitative High-Throughput drug screen in 47 multiple myeloma cell lines against the NCATS MIPE library collection: EJM_DSMZ cell viability assay (AID 1918926; also: nearly all actives have a fitted effect of over 30% in size)
Procedure, shortened: as §2

[15] = Quantitative High-Throughput drug screen in 47 multiple myeloma cell lines against the NCATS MIPE library collection: KHM11_PLB cell viability assay (AID 1918962); also: nearly all actives have a fitted effect of over 35% in size
Procedure, shortened: as §1

[16] = Quantitative High-Throughput drug screen in 47 multiple myeloma cell lines against the NCATS MIPE library collection: JJN3_DSMZ cell viability assay (AID 1918966; also: nearly all actives have a fitted effect of over 50% in size)
Procedure, shortened: as §2

[17] = Quantitative High-Throughput drug screen in 47 multiple myeloma cell lines against the NCATS MIPE library collection: Karpas417_ECACC cell viability assay (AID 1918961); conditions: Karpas417 myeloma viability, CellTiter-Glo ATP luminescence, 48 h; viability (% of DMSO): at 45.8 µM (top of the series)
Procedure, shortened: as §4

Measured: Potency
Potency is read from the fitted curve at half-maximal effect.

CC(C)=CCCC(C)=CCCC(C)=CCCC(C)=CCCC(C)=CCCC(C)=CCCC(C)=CCCC(C)=CCCC(C)=CCO
inactive: [1] | [2] | [3] | [4] | [5] | [6] | [7] | [8] | [9] | [10] | [11] | [12] | [13]

N#CC(c1ccc(Cl)cc1)c1c(Cl)cc(-n2ncc(=O)[nH]c2=O)cc1Cl (configuration not stated)
inactive: [1]
active: [2] 23.5 µM | [14] 16.6 µM | [3] 5.26 µM | [5] 18.7 µM | [6] 10.5 µM | [7] 5.9 µM | [15] 0.372 µM | [9] 20.9 µM | [10] 23.5 µM | [16] 16.6 µM | [11] 20.9 µM | [12] 8.33 µM | [13] 5.9 µM

CCCCOCCOc1nc(-c2ccc(C(=O)O)c(F)c2)sc1C
active: [8] 0.372 µM
inactive: [1] | [2] | [14] | [3] | [6] | [7] | [17] | [11] | [13]

O=c1[nH]c(=O)n([C@H]2C[C@@H](O)[C@@H](CO)O2)cc1I
inactive: [1] | [2] | [14] | [4] | [6] | [17] | [9] | [16] | [11] | [12] | [13]
active: [5] 3.32 µM

CC[C@H]1OC(=O)[C@H](C)[C@@H](O[C@H]2C[C@@](C)(OC)[C@@H](O)[C@H](C)O2)[C@H](C)[C@@H](O[C@@H]2O[C@H](C)C[C@H](N(C)C)[C@H]2O)[C@](C)(O)C[C@H](C)C(=NOCOCCOC)[C@H](C)[C@@H](O)[C@]1(C)O
inactive: [1] | [2] | [14] | [4] | [6] | [7] | [15] | [8] | [9] | [11] | [12] | [13]

CC(NCCc1ccc(O)cc1)C(O)c1ccc(O)cc1 (configuration not stated)
active: [7] 0.132 µM
inactive: [1] | [2] | [3] | [4] | [5] | [6] | [17] | [15] | [8] | [9] | [10] | [16] | [11] | [13]

CN(C)c1ccccc1CN1CCCN(Cc2ccccc2N(C)C)C1c1ccncc1
active: [1] 18.7 µM | [2] 20.9 µM | [3] 16.6 µM | [5] 18.7 µM | [15] 3.32 µM | [10] 23.5 µM | [12] 16.6 µM

COc1cc(F)c(C(C)C)cc1-c1ccc(C(F)(F)F)cc1CN1C(=O)O[C@H](c2cc(C(F)(F)F)cc(C(F)(F)F)c2)[C@@H]1C
inactive: [1] | [2] | [14] | [3] | [5] | [6] | [7] | [8] | [9] | [11] | [12] | [13]

COC1CCC(C(=O)c2ccc3nc4c(cc3c2)CCCO4)CC1 (configuration not stated)
active: [1] 26.4 µM | [2] 16.6 µM | [3] 18.7 µM | [4] 23.5 µM | [6] 16.6 µM | [15] 9.35 µM | [8] 14.8 µM | [10] 13.2 µM | [16] 20.9 µM | [12] 18.7 µM | [13] 18.7 µM

CC=C1C2C=C(C)CC1(N)c1ccc(=O)[nH]c1C2 (configuration not stated)
inactive: [1] | [2] | [14] | [3] | [5] | [6] | [7] | [15] | [8] | [11] | [12] | [13]

Cc1ccc(NC(=O)c2ccc(CN3CCN(C)CC3)cc2)cc1Nc1nc(-c2cccnc2)cs1
active: [1] 20.9 µM | [2] 6.62 µM | [3] 18.7 µM | [4] 23.5 µM | [5] 23.5 µM | [7] 16.6 µM | [15] 7.43 µM | [8] 14.8 µM | [10] 5.26 µM | [16] 16.6 µM | [12] 5.9 µM | [13] 20.9 µM

CCCCC[C@H](O)C=C[C@H]1[C@H](O)CC(=O)[C@H]1CCCCCCC(=O)O
inactive: [1] | [2] | [14] | [3] | [6] | [7] | [9] | [11] | [13]
active: [4] 23.5 µM | [16] 7.43 µM | [12] 23.5 µM

CCC(C)SSc1ncc[nH]1 (configuration not stated)
active: [1] 16.6 µM | [2] 10.5 µM | [3] 9.35 µM | [4] 9.35 µM | [5] 5.26 µM | [6] 4.69 µM | [7] 3.32 µM | [17] 2.35 µM | [15] 13.2 µM | [8] 14.8 µM | [9] 5.9 µM | [10] 4.69 µM | [16] 4.69 µM | [11] 5.26 µM | [12] 4.18 µM | [13] 10.5 µM

O=C1C(CCC(O)c2ccc(F)cc2)C(c2ccc(O)cc2)N1c1ccc(F)cc1 (configuration not stated)
inactive: [1] | [2] | [3] | [4] | [6] | [9] | [10] | [11] | [12]
